# SMN2 splice enh: enhancers of SMN2 splice variant expression; HEK293 SMN2-luciferase splicing reporter, luminescence, 30-36 h; Potency, µM (doses to about 46.1 µM), without a hit: at the top dose activity change, positive = activation, most hits filed as activators; actives 2.8% (n = 210,000); AID 1458; also: % of control where 0% means no effect; nearly all actives have a fitted effect of over 55% in size
#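 HEK293 cells carry an SMN2 minigene-luciferase reporter in which exon 7 inclusion puts luciferase in frame. Cells were seeded at 2000 cells/well, attached for 10-12 hours, then exposed to compounds for 30-36 hours at 37C before ONE-Glo luminescence.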
# Rab9 promoter act: activates the Rab9 promoter; Huh7 Rab9 promoter-luciferase reporter, luminescence, 24 h; Potency, µM (series often up to 9.22 µM), inactives show top-dose activation, negative = inhibition, actives largely listed as activators; actives 2.8% (n = 320,000); also: % of control where 0% means no effect; nearly all actives have a fitted effect of over 60% in size
#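 Luminescence from Amplite-detected luciferase (10 minutes, ambient) reports Rab9 promoter activation. Before that, stable Rab9-luciferase Huh7 cells (1500/well, reduced-serum OP-MEM I plus 10% FBS) were exposed to compound for 24 hours at 37C.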
# KinaseGlo FLuc: blocks Kinase-Glo luciferase, a counter-screen artifact. Kinase-Glo luciferase, ATP luminescence, 8 min. Potency, µM (highest dose often 38.3 µM), inactives show at the top dose activity change, negative = inhibition, hits mostly inhibitors. actives 0.28% (n = 200,000); also: % is scaled to controls: 0 for no effect and ±100 for the full control effect; nearly all actives have a fitted effect of over 60% in size
#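 Kinase-Glo luciferase light output from ATP and luciferin was measured with 10 uM ATP, within the enzyme's linear range. Buffer: 50 mM imidazole pH 7.2, 50 mM KCl, 7 mM MgCl2, 0.01% Tween 20, 0.05% BSA; luminescence read after 8 min at ambient temperature.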
# NPC1 promoter act: activators of NPC1 promoter; AID 485313; Huh7 NPC1 promoter luciferase reporter, 24 h; Potency, µM (highest dose often 9.22 µM), for the others: top-dose activation, actives largely listed as activators; actives 2.4% (n = 320,000); also: % of control where 0% means no effect; nearly all actives have a fitted effect of over 60% in size
#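 Stable NPC1-promoter luciferase Huh7 line; cpd (DMSO) 24 h, 37 °C, 5% CO2; Amplite luciferase reagent 10 min RT; luminescence readout. qHTS format.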
# ELG1 genotoxic: inducers of genotoxicity in HEK293T ELG1-luciferase cells; HEK293T ELG1-luciferase reporter, luminescence, 16 h; actives 1.3% (n = 330,000); Potency, µM (series often up to 46 µM), inactives show at the top dose activity change, positive = activation, most hits filed as activators; also: % of control where 0% means no effect; nearly all actives have a fitted effect of over 60% in size
#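 HEK293T cells expressing luciferase-tagged ELG1 were treated with compound or DMSO for 16 hr at 37°C. Luciferase activity was then read after 30 min with ONE-Glo at room temperature; rising signal flags genetic stress.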
# FLuc counter: inhibits or activates purified firefly luciferase, miR-21 counter-screen; Potency, µM (highest dose often 57.5 µM), without a hit: at the top dose activity change, negative = inhibition, usual class: inhibitors; purified FLuc, Km substrates, luminescence inhibition; actives 6.9% (n = 360,000);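 also: plate controls were vehicle for no effect and reference inhibitor for full effect; nearly all actives have a fitted effect of over 55% in size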
# Target sequence (P08659 whole entry, looked up): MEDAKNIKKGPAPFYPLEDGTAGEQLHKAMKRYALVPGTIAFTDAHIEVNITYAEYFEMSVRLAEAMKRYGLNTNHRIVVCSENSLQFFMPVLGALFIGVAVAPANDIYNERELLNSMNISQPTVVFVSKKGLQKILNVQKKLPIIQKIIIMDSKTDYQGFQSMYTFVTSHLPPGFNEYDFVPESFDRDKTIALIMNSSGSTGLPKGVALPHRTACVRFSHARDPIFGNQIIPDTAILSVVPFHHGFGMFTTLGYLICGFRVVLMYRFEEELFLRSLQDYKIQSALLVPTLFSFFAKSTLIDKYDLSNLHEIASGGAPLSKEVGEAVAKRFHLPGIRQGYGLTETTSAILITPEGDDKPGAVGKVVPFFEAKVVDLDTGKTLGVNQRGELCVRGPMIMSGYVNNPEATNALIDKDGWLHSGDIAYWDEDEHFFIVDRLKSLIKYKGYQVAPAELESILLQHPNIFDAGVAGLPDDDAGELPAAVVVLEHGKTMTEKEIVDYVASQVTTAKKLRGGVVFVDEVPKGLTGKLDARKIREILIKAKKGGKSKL
#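 Purified P. pyralis luciferase, 10 nM final, with Km-level 10 uM D-luciferin and 10 uM ATP in 50 mM Tris acetate pH 7.5, 10 mM Mg acetate, 0.01% Tween-20, 0.05% BSA; 6-point qHTS titration about 60 µM downward; luminescence read.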
# Numbers without * were called inactive; ? = inconclusive; / = no result given. A selection: hits, their analogues and other compounds. The true share with any hit is near 7.5%. Calls follow the shape of the dose curve; as a rule, active = well fitted curve in the direction sought with a large enough effect; inconclusive = small, poorly fitted or top-dose-only effect, or another doubt; inactive = no such curve, though single readings can be large; an effect the other way counts as inactive or inconclusive. Potency is read from the fitted curve at half-maximal effect.
SMILES,SMN2 splice enh,Rab9 promoter act,KinaseGlo FLuc,NPC1 promoter act,ELG1 genotoxic,FLuc counter
CC1CCN(c2ccc(-c3cccs3)nn2)CC1,/,1.4µM*,/,?,0.23µM*,0.076µM*
CCCn1c(C)cc(/C=C(\C#N)C(=O)OCC(=O)NC(=O)NCC)c1C,6%,-7%,18%,0%,3%,12µM*
O=C(Nc1scc(-c2ccccc2)c1C(=O)O)c1ccccc1F,/,20%,/,21%,6%,27µM*
C=CC[C@@H](CC(=O)N[C@@H](CO)Cc1ccccc1)C(=O)N[C@H](C)COC(=O)[C@@H](CC=C)Cc1ccc(F)cc1,/,/,/,/,0%,/
CCc1cccc(C)c1NC(=O)CSc1n[nH]c(-c2ccccc2)n1,/,/,/,/,/,-18%
Cc1ccc(/C=C(\C#N)C(=O)Nc2ccc(Br)cc2)o1,3.2µM*,/,/,/,/,3%
CC(C)c1ccc(/C=C/C(=O)Nc2nncs2)cc1,18µM*,0.5µM*,-2%,0.89µM*,?,0.76µM*
O=c1[nH]c(/C=C/c2ccccn2)nc2ccccc12,/,1.6µM*,/,1.6µM*,?,19µM*
O=C(NNC(=O)c1ccccc1C(=O)O)c1ccc(-c2ccccc2)cc1,3%,1%,0%,-4%,2%,17µM*
O=C1CS(=O)(=O)C2(C(=O)N(Cc3cccc(F)c3)c3ccccc32)N1c1ccccc1 (configuration not stated),/,/,/,/,/,-7%
CSc1nc2cc3c(cc2n1C(=O)c1ccc(C)cc1)OCCO3,7%,16%,-1%,3%,8%,?
COc1ccccc1-n1cnnc1SCC(=O)c1cc(C)n(Cc2cccs2)c1C,1%,13%,-5%,16%,14%,19µM*
CCCc1nn(C)c(C(=O)Nc2ccc(C)c(C)c2)c1Cl,6.3µM*,3.2µM*,2%,?,?,11µM*
O=C(/C=C/c1ccc(Cl)cc1)NC(=S)Nc1ccc(CN2CCOCC2)cc1,/,-2%,-1%,-11%,?,0%
O=C(CN1C(=O)NC(Cc2ccccc2)C1=O)Nc1ccc(F)c(Cl)c1 (configuration not stated),/,-5%,/,0%,-1%,2%
COc1cccc(-c2csc(NNC(=O)c3cccs3)n2)c1,/,-2%,/,-4%,6%,?
Cc1ccc2cccc(S(=O)(=O)Nc3ccc4c(c3)OCO4)c2n1,7.1µM*,-3%,0%,-2%,5%,2%
CCOC(=O)c1c(C)oc2c1cc(O)c1ccccc12,3%,-1%,-1%,?,?,2.4µM*
CCOc1ccccc1C(=O)NN1C(=O)C2CCCCC2C1=O (configuration not stated),-4%,0%,0%,-2%,2%,0%
CCOc1ccccc1CNc1ccc2cc(S(=O)(=O)N3CCC(C)CC3)ccc2n1,/,/,/,/,/,-6%
Cn1c(=O)c(C(=O)NCc2ccc(F)cc2)c(O)c2ccccc21,/,6%,/,-2%,0%,-15%
Oc1ccccc1/C=N/NC1=NCCCCC1,13µM*,2.2µM*,3%,1.4µM*,?,13µM*
NC(=O)c1ccc(F)cc1,-1%,-4%,-3%,1%,2%,1%
CC1CCc2c(sc(NC(=S)NC(=O)c3ccccc3)c2C#N)C1 (configuration not stated),/,29%,/,27%,14%,?
Cc1cc(/C=C2\SC(=S)NC2=O)c(C)[nH]1,19%,9%,2%,8%,?,11µM*
COC(=O)N/N=C\c1c(C)nn(-c2ccccc2)c1Cl,?,?,-1%,?,?,15µM*
